# A number with no mark means an inactive call. No rule for the calls is given here.
# Molecular target: Pantothenate synthetase (Mycobacterium tuberculosis (strain ATCC 25618 / H37Rv)) (UniProt P9WIL5)
# Test: Recombinant Mtb pantothenate synthetase (PanC) inhibitors, coupled enzyme, confirmatory (AID 375);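 also: 0% = full reaction with vehicle and 100% = no enzyme background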
# Details: coupled enzyme assay; at 10 µM, hits give high values
# Pantothenate synthetase (Mycobacterium tuberculosis (strain ATCC 25618 / H37Rv)), sequence (P9WIL5 whole entry, looked up): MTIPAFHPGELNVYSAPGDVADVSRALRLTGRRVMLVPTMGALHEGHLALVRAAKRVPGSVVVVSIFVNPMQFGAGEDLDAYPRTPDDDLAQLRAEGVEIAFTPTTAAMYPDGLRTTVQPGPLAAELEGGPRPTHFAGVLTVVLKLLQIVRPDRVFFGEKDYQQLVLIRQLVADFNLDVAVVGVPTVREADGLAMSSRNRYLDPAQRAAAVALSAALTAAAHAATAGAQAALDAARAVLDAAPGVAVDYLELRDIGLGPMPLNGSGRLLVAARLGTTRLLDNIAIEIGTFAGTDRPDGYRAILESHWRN
row,SMILES,inhibition [%]
1,Cc1csc(SCc2nc3sc4c(c3c(=O)[nH]2)CCC4)n1,0
2,CC(=O)OCC1OC(c2ccccc2)C(OC(C)=O)C(OC(C)=O)C1OC(C)=O (configuration not stated),0
3,CCOC(=O)c1[nH]c2ccc(C)cc2c1N=C(C)N(C)C,11
4,Cc1ccc(NC(=O)CCN2CCc3ccccc3C2)cc1,0
5,CCOC(=O)c1cc2c(=O)n3cccc(C)c3nc2n(CC2CCCO2)c1=NC(C)=O (configuration not stated),7
6,CC(=O)N1CCc2cc(S(=O)(=O)NCCC3=CCCCC3)ccc21,2
7,Cc1cccc(NC(=O)CC(C)(C)C)c1,0
8,CCCn1cnc2c(cnn2-c2ccc(F)cc2)c1=O,4
9,CC1=C(/C=C/C(C)=C/C=C/C(C)=C/C(=O)O)C(C)(C)CCC1,0
10,CC(C)(C)NC(=O)COC(=O)c1snc(C(=O)NC2CCCCC2)c1N,3
11,O=C(c1ccc2c(c1)OCO2)N1CCCN(C(=O)c2ccc3c(c2)OCO3)CC1,0
12,O=c1oc2c3c4c(cc2s1)CCCN4CCC3,0
13,COc1ccccc1N1CCN(C(=O)c2cc(-c3ccc(Cl)c(Cl)c3)on2)CC1,0
14,Cc1ccc(/C=c2\s/c(=C(/C#N)C(=O)N3CCCC3)n(Cc3ccco3)c2=O)s1,0
15,Fc1cccc(Nc2cc(-n3cccn3)ncn2)c1,3
16,O=c1c2cc(N3CCOCC3)ccc2[nH]c(=S)n1CCCN1CCCCC1,1
17,CCSC1(SCC)N=C(N)C2(C#N)C(c3ccccc3)NC(C)=C(C)C12C#N (configuration not stated),0

# — PubChem BioAssay
